Experimental data: the supplement of paper PMC13380429

Test system: Vero E6 infected with SARS-CoV-2
Experiment: inhibition of SARS-CoV-2 cytopathic effect; higher = more antiviral protection, active = above 15
Conditions: 48 h

Measured: inhibition of SARS-CoV-2 cytopathic effect

CN1C2CCCC1CC(NC(=O)c1nn(C)c3ccccc13)C2 (stereo not given) [granisetron]
inactive: 1 nM 3.53% | 8.33 nM 4.21% | 100 nM -1.14% | 833.33 nM -2.63% | 10000 nM -4.21%

CC(C)OC(=O)CNC(=O)[C@H](CS)NC(=O)CC[C@H](N)C(=O)O [glutathione-monoisopropyl-ester]
inactive: 1 nM -0.48% | 8.33 nM 2.43% | 100 nM -0.65% | 833.33 nM 0.55% | 10000 nM 2.32%

CNS(=O)(=O)Nc1nccc(Cc2c(C)c3ccc(Oc4ncccn4)cc3oc2=O)c1F
inactive: 1 nM -0.25% | 8.33 nM -3.18% | 100 nM -10.4% | 833.33 nM -17.5% | 10000 nM -15.7%

CC(C)(C)c1cc(C(C)(C)C)c(NC(=O)c2c[nH]c3ccccc3c2=O)cc1O [ivacaftor]
inactive: 1 nM -1.65% | 8.33 nM 1.11% | 100 nM -2.96% | 833.33 nM -10.4% | 10000 nM -4.71%

O=c1[nH]ccc2cc(OC3CCNCC3)ccc12
inactive: 1 nM 1.91% | 8.33 nM 0.89% | 100 nM -0.08% | 833.33 nM -3.34% | 10000 nM -7.36%

C=CC(=O)Nc1cccc(Nc2nc(Nc3ccc(N4CCN(C(C)=O)CC4)cc3OC)ncc2C(F)(F)F)c1 [rociletinib]
inactive: 1 nM -0.09% | 8.33 nM -1.67% | 100 nM -0.14% | 833.33 nM -2.42% | 10000 nM -11.9%

Cc1cc(C)c2c(N)c(C(=O)NCc3ccc(Cl)cc3)sc2n1
inactive: 1 nM 1.18% | 8.33 nM -1.88% | 100 nM -0.97% | 833.33 nM -0.85% | 10000 nM 0.14%

C[C@@H]1CCCN1CCc1cc2cc(-c3ccc(C#N)cc3)ccc2o1
inactive: 1 nM -2.35% | 8.33 nM -2.18% | 100 nM 1.55% | 833.33 nM -0.35% | 10000 nM 4.34%

C[C@@H](CN1CCC(Cc2ccccc2)CC1)[C@@H](O)c1ccc(O)cc1
inactive: 1 nM -1.15% | 8.33 nM -0.92% | 100 nM -0.78% | 833.33 nM -2.61% | 10000 nM -5.49%
